# Test results taken from ChEMBL document CHEMBL3988442, “University of Dundee, Small-Polar-MMV Screening Library” (2021).
# For some of these results: Potency and affinity values are given separately.
# Tests used:
# Design in all cases: scale not given: direction of the effect not stated beside the values
# [1] = target: Protein translocase subunit SecA (Escherichia coli (strain K12)) (UniProt P10408); experiment: Assay to Identify E. coli SecA ATPase Inhibitors; format: functional; conditions: 30 µM
# Sequence of Protein translocase subunit SecA (Escherichia coli (strain K12)) (P10408 whole entry): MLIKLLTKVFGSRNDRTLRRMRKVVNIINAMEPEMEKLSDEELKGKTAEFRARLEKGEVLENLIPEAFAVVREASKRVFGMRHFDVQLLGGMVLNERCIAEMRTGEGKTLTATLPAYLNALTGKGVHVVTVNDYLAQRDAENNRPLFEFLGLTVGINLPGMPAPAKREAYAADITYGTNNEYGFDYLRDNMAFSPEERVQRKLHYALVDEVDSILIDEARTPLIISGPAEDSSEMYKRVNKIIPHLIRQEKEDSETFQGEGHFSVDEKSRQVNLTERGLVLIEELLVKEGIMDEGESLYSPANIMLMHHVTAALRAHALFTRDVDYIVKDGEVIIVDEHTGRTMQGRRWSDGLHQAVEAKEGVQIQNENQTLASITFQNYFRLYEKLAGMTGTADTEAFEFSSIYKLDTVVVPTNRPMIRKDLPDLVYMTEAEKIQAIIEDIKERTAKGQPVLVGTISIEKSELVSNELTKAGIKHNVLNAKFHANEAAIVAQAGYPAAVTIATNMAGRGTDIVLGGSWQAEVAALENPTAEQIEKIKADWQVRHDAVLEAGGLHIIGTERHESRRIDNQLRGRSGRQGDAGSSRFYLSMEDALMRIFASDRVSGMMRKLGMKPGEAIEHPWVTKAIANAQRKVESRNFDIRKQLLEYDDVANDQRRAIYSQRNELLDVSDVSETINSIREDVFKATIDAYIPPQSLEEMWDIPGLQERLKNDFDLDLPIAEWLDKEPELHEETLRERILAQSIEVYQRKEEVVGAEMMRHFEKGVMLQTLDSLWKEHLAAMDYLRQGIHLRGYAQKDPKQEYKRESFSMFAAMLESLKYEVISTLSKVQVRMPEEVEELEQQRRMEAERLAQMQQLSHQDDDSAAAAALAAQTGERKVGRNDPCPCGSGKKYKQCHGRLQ
# [2] = target: T1, Ubiquitin-activating enzyme e1, putative (Leishmania donovani (strain BPK282A1)) (UniProt E9BSI1); experiment: Leishmania donovani Ubiquitin Activating Enzyme (LdE1); format: functional; conditions: 30 µM
# T1 sequence (whole entry): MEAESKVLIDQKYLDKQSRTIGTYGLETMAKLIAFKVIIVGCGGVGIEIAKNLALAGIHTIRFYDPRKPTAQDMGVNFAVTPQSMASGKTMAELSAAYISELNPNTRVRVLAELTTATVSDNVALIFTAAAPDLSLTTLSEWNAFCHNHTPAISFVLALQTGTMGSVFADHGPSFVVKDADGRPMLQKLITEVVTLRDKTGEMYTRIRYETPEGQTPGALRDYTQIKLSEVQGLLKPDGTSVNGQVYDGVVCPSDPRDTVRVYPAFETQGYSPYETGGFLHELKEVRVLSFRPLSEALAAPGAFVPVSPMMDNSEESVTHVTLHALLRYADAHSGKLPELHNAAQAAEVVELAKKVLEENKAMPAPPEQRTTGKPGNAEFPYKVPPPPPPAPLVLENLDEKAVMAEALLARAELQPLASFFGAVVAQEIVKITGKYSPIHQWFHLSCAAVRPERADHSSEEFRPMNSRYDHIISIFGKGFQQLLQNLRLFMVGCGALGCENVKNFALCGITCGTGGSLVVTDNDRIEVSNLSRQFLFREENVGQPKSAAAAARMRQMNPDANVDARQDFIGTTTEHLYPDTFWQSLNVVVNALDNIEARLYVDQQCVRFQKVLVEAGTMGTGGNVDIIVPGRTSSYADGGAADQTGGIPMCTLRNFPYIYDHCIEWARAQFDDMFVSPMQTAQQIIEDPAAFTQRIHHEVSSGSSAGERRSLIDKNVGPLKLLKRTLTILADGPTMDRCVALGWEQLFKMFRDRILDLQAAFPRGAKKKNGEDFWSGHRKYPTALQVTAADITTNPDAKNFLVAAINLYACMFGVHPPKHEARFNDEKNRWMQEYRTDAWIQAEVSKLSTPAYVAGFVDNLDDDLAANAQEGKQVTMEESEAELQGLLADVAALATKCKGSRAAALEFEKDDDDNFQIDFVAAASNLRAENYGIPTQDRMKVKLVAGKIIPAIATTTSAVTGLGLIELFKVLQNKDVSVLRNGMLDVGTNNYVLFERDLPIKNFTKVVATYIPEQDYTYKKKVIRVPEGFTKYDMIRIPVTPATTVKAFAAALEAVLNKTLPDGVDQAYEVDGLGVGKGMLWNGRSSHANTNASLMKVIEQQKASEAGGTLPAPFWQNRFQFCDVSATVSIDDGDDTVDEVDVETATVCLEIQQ
# [3] = target: AMP-activated protein kinase, AMPK (Homo sapiens) (UniProt P54646+O43741+P54619+Q9UGJ0+Q9Y478+Q13131+Q9UGI9); experiment: AMP-dependent Kinase enzyme assay. An in vitro enzyme assay that detects ADP turnover that is directly proportional to AMPK activity. This uses naive AMPK that is activated during the assay with MK-8722; format: functional; conditions: 30 µM
# [4] = target: Sialic acid-binding Ig-like lectin 9 (Homo sapiens) (UniProt Q9Y336); experiment: Hs-Siglec9 ALPHAscreen SOP 20170721; conditions: 10 µM
# Sequence of Sialic acid-binding Ig-like lectin 9 (Homo sapiens) (Q9Y336 whole entry): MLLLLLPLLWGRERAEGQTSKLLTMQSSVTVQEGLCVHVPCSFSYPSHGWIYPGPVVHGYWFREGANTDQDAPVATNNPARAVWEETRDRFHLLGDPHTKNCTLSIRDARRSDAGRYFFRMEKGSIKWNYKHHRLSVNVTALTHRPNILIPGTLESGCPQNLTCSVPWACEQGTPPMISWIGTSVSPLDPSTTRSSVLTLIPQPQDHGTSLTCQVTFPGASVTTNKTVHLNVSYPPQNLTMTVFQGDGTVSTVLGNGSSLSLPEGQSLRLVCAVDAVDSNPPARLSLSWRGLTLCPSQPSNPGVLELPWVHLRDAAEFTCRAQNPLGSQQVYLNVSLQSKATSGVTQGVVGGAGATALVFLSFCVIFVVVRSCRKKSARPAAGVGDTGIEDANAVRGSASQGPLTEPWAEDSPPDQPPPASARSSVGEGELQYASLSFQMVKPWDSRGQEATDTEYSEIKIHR
# [5] = test system: Trypanosoma cruzi; experiment: Trypanosoma cruzi phosphomannomutase and mannose-1-phosphate guanylyltransferase assay; format: functional; conditions: 10 µM
# [6] = target: T2, Arginase-2, mitochondrial (Homo sapiens) (UniProt P78540); experiment: in vitro enzyme assay to detect the production of urea directly proportional to the activity of Arginase II; format: functional; conditions: 33.3 µM; note: in the data most compounds retested in dose-response had high values
# T2 sequence (whole entry): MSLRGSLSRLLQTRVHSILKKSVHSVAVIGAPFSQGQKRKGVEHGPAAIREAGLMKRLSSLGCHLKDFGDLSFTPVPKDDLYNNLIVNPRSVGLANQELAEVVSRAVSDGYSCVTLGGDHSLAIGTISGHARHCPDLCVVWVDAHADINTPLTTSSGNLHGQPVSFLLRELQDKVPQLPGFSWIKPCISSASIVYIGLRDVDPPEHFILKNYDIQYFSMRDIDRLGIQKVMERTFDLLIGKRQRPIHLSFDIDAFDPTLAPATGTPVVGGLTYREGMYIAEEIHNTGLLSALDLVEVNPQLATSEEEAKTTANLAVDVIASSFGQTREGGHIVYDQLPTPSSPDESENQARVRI
# [7] = target: T3, Proteasome subunit beta (Trypanosoma cruzi) (UniProt O96673); experiment: Trypanosoma cruzi proteasome chymotrypsin-like activity (TcProtChymo) assay.; note: in the data most compounds retested in dose-response had high values; format: functional; conditions: 9.37 µM
# T3 sequence (whole entry): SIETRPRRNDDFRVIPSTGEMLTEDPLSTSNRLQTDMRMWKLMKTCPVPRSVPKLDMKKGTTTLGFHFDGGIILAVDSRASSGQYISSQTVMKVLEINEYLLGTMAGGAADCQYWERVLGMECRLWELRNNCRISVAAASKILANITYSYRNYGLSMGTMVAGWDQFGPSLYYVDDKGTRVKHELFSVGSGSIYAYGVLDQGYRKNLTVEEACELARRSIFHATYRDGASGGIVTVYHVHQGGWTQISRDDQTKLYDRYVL
# [8] = species: Homo sapiens; experiment: To identify inhibition of the IFN signalling (Jak-Stat) pathway via expression of an eGFP reporter gene under the control of an IFN-stimulated response element (ISRE) containing MxA promoter.; format: functional; conditions: 30 µM
# [9] = target: T4, Tyrosyl-tRNA synthetase, putative (Trypanosoma cruzi (strain CL Brener)) (UniProt Q4DSP6); experiment: Trypanosoma cruzi tyrosyl tRNA synthetase (TcYRS) _High Tyrosine SOP; format: functional; conditions: 30 µM; note: in the data most compounds retested in dose-response had high values
# T4 sequence (whole entry): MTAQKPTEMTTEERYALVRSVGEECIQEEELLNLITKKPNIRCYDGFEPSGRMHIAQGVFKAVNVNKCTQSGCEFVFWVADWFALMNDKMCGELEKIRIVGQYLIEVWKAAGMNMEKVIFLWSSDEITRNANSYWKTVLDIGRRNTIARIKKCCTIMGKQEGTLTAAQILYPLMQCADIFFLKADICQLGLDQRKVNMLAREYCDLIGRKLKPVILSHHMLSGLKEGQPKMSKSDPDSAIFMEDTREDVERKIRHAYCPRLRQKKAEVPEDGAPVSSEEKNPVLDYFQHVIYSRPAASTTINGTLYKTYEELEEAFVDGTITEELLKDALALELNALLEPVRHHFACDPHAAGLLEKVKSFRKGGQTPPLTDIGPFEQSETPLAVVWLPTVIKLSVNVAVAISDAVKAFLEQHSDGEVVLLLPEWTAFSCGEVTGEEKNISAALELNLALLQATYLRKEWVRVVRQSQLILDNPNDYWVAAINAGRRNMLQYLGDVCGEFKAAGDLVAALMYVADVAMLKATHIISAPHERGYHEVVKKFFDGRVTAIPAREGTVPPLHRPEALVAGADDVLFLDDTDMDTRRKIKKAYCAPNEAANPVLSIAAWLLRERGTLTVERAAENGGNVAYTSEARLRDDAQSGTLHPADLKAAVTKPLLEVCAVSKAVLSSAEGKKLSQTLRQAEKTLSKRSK
# [10] = target: T4, Tyrosyl-tRNA synthetase, putative (Trypanosoma cruzi (strain CL Brener)); experiment: Trypanosoma cruzi tyrosyl tRNA synthetase (TcYRS) SOP; format: functional; conditions: 30 µM
# [11] = target: Chromo domain-containing protein 1 (Saccharomyces cerevisiae (strain ATCC 204508 / S288c) (Baker's yeast)) (UniProt P32657); experiment: ScCHD-1 Enzyme Inhibition Assay; format: functional; conditions: 30 µM; note: in the data most compounds retested in dose-response had high values
# Sequence of Chromo domain-containing protein 1 (Saccharomyces cerevisiae (strain ATCC 204508 / S288c) (Baker's yeast)) (P32657 whole entry, the tested form may be a part): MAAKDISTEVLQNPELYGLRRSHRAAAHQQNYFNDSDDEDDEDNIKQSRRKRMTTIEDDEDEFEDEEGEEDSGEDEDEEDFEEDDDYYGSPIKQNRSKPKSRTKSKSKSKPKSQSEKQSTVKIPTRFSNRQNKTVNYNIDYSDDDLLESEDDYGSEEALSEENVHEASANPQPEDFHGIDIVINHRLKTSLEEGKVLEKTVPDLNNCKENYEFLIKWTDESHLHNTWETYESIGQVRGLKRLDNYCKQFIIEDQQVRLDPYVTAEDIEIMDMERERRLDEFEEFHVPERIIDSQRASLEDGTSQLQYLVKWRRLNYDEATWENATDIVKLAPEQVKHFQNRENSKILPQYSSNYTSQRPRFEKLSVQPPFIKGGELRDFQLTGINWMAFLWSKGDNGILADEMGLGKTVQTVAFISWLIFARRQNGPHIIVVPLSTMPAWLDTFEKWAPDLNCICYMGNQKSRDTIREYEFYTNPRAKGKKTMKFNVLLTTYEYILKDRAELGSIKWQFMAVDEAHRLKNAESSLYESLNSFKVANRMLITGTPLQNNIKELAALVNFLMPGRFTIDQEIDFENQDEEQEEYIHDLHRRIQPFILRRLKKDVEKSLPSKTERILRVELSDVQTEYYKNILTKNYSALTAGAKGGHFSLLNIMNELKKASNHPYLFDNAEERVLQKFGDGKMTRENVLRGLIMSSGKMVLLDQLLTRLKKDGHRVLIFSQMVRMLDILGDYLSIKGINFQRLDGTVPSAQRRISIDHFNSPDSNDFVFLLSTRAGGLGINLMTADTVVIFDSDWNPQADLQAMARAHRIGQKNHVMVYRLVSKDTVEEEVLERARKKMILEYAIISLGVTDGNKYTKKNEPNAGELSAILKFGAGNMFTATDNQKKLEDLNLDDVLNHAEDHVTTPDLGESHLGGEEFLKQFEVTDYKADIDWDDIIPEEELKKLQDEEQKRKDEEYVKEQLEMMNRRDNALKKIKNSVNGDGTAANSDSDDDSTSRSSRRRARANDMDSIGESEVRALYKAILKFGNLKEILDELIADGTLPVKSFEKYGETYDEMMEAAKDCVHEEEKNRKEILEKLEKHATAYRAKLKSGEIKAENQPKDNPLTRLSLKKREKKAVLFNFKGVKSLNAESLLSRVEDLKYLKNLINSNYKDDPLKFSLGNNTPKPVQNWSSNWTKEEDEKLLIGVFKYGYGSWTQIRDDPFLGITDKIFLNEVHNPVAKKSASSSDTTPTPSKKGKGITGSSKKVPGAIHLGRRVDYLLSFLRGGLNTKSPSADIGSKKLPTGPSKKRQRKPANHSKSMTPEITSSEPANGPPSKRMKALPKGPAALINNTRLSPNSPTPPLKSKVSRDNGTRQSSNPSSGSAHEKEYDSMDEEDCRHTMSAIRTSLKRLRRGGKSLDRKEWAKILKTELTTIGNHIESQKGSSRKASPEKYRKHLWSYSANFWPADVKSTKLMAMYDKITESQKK
SMILES,Percent Effect [1] [%],Percent Effect [2] [%],Percent Effect [3] [%],Percent Effect [4] [%],Percent Effect [5] [%],Percent Effect [6] [%],Percent Effect [7] [%],Percent Effect [8] [%],Percent Effect [9] [%],Percent Effect [10] [%],Percent Effect [11] [%]
CCO[C@@H]1CC[C@H]2[C@H]1OCCN2C(=O)C1CCOCC1,-5.85,21.6,-7.07,5.16,3.32,3.33,18.2,2.97,10.9,1.22,-4.28
CC(C)CCN1CC2(CCCN(C(=O)c3cscn3)C2)CCC1=O (stereo not drawn),-3.18,7.79,1.5,11.5,4.82,-66.2,8.98,-4.77,5.38,13.6,-0.298
CNC(=O)[C@@]12CCC3(CCN(S(C)(=O)=O)CC3)[C@@H]1CN(S(C)(=O)=O)C2,-2.26,13.5,-10.4,2.21,-3.81,0.248,6.78,9.73,1.07,11.1,1.21
O=C(Cc1ccc(O)c(Cl)c1)N1CCCCC1CCn1cccn1 (stereo not drawn),-3.9,13.5,1.21,26.9,3.09,0.476,10.9,0.632,3.7,19.5,-5.17
CC(C)Nc1ncnc2c1CCN(C(=O)Cc1ccccn1)CC2,-6.13,1.33,-12.1,-2.69,-6.48,-10.4,10.3,-12.6,-2.12,-2.56,-11
Cc1nn(CC(C)C)c(N(C)C)c1CNCc1cc2ccccc2[nH]1,-3.68,10.8,-5.31,5.12,-2.17,-3.21,5.77,2.34,13.3,16.1,-8.01
O=C(Nc1cccc(OCc2cccc(F)c2)c1)C1COCCO1 (stereo not drawn),-6.19,-8,0.056,1.36,-3.41,-0.521,13.2,28,-8.2,-11.1,-6.84
CC(=O)c1cccc(NC(=O)Cn2cc(I)cn2)c1,-6.3,-2.63,12,2.47,-2.43,11.8,9.3,-2.61,-2.13,2.6,63
